PubChem BioAssay AID1159580 (chemical genetic matrix, 2015)
Several values for one entry are separate records, joined by “and”; a condition that tells them apart may be missing. Equal values may be shown once. Screen size: about 5,500 compounds; about 2,000 (36%) were called active. Roughly 18% stayed inconclusive and do not appear here. No stated cut-off is given here; in the data, active means normalized growth mostly below about 0.91 (no sharp cut-off); inconclusive means no clear call, values can overlap the other calls; inactive means mostly above about 0.92. Some of the results follow.

Assay: chemical genetic growth profiling, strain panel (AID 1159580);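 further: tested at 20 µM; growth read once vehicle control cultures reached saturation at 30 °C; 1 = growth at the plate median or of vehicle wells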
Conditions: S. cerevisiae deletion strains, growth OD

Measured: normalized growth

CC(=O)Oc1ccc2c(c1OC(C)=O)OCC1(O)Cc3c(cc(OC(C)=O)c(OC(C)=O)c3OC(C)=O)C21 (configuration not stated)
inactive: locus YAL013W, strain DEP1, stronger effect = lower value 1.02 | locus YAL021C, strain ccr4, stronger effect = lower value 0.948 | locus YAL026C, strain drs2, stronger effect = lower value 1.03 | locus YAL030W, strain snc1, stronger effect = lower value 1.01 | locus YBL061C, strain skt5, stronger effect = lower value 1.01 | locus YBR009C, strain hhf1, stronger effect = lower value 1.01 | locus YBR021W, strain FUR4, stronger effect = lower value 1.02 | locus YBR023C, strain chs3, stronger effect = lower value 0.988 | locus YBR171W, strain sec66, stronger effect = lower value 1.02 | locus YBR229C, strain ROT2, stronger effect = lower value 1.01 | locus YBR231C, strain swc5, stronger effect = lower value 0.975 | locus YBR279W, strain paf1, stronger effect = lower value 0.99 | locus YCL011C, strain gbp2, stronger effect = lower value 0.997 | locus YCL016C, strain dcc1, stronger effect = lower value 0.982 | locus YCL029C, strain bik1, stronger effect = lower value 0.978 | locus YCL061C, strain MRC1, stronger effect = lower value 1 | locus YCL069W, strain vba3, stronger effect = lower value 1.03 | locus YCR088W, strain abp1, stronger effect = lower value 1.02 | locus YDL005C, strain med2, stronger effect = lower value 1.01 | locus YDL035C, strain GPR1, stronger effect = lower value 1.01 | locus YDL040C, strain nat1, stronger effect = lower value 1.01 | locus YDL074C, strain BRE1, stronger effect = lower value 0.973 | locus YDL101C, strain DUN1, stronger effect = lower value 0.943 | locus YDL134C, strain PPH21, stronger effect = lower value 0.997 | locus YDL185W, strain tfp1, stronger effect = lower value 0.955 | locus YDL192W, strain arf1, stronger effect = lower value 1.01 | locus YDR001C, strain nth1, stronger effect = lower value 1.02 | locus YDR069C, strain doa4, stronger effect = lower value 0.969 | locus YDR101C, strain arx1, stronger effect = lower value 1.04 | locus YDR137W, strain rgp1, stronger effect = lower value 1 | locus YDR159W, strain sac3, stronger effect = lower value 1.06 | locus YDR162C, strain NBP2, stronger effect = lower value 0.948 | locus YDR195W, strain ref2 1.01 | locus YDR297W, strain sur2, stronger effect = lower value 1 | locus YDR318W, strain mcm21, stronger effect = lower value 1.02 | locus YDR334W, strain swr1, stronger effect = lower value 1.02 | locus YDR335W, strain msn5, stronger effect = lower value 0.998 | locus YDR388W, stronger effect = lower value 0.996 | locus YDR392W, strain spt3, stronger effect = lower value 0.923 | locus YDR502C, strain sam2, stronger effect = lower value 1 | locus YEL003W, strain gim4, stronger effect = lower value 1 | locus YEL037C, strain rad23, stronger effect = lower value 1.01 | locus YEL061C, strain CIN8 (second series), stronger effect = lower value 1.01 | locus YER015W, strain faa2, stronger effect = lower value 0.974 | locus YER016W, strain bim1, stronger effect = lower value 1.02 | locus YER110C, stronger effect = lower value 0.991 | locus YER111C, strain swi4, stronger effect = lower value 0.999 | locus YER155C, strain BEM2 (second series), stronger effect = lower value 1.02 | locus YER155C, strain BEM2, stronger effect = lower value 1.02 | locus YER167W, strain BCK2, stronger effect = lower value 1.01 | locus YFR010W, strain ubp6, stronger effect = lower value 1.02 | locus YGL078C, strain dbp3, stronger effect = lower value 0.983 | locus YGL086W, strain mad1, stronger effect = lower value 0.986 | locus YGL167C, strain pmr1, stronger effect = lower value 0.995 | locus YGL173C, strain kem1, stronger effect = lower value 1.02 | locus YGL227W, strain vid30, stronger effect = lower value 1.02 | locus YGL240W, strain doc1, stronger effect = lower value 1.07 | locus YGL248W, strain PDE1, stronger effect = lower value 0.965 | locus YGL253W, strain hxk2, stronger effect = lower value 1.04 | locus YGR135W, strain pre9, stronger effect = lower value 0.949 | locus YGR229C, strain SMI1, stronger effect = lower value 1.07 | locus YGR252W, strain gcn5, stronger effect = lower value 1.11 | locus YHR013C, strain ard1, stronger effect = lower value 0.981 | locus YHR027C, strain rpn1, stronger effect = lower value 1 | locus YHR030C, strain SLT2, stronger effect = lower value 1.01 and 1.06 | locus YHR079C, strain IRE1 (second series), stronger effect = lower value 0.987 | locus YHR079C, strain IRE1, stronger effect = lower value 1.08 | locus YHR094C, strain hxt1, stronger effect = lower value 1 | locus YHR129C, strain ARP1, stronger effect = lower value 1.01 | locus YHR142W, strain chs7, stronger effect = lower value 1 | locus YHR200W, strain rpn10, stronger effect = lower value 0.983 | locus YIL066C, strain RNR3, stronger effect = lower value 0.97 | locus YIL073C, strain SPO22, stronger effect = lower value 0.794 | locus YIL125W, strain kgd1, stronger effect = lower value 0.993 | locus YIR030C, strain dcg1, stronger effect = lower value 0.986 | locus YJL092W, strain hpr5, stronger effect = lower value 1.01 | locus YJL095W, strain BCK1 (second series), stronger effect = lower value 1 | locus YJL095W, strain BCK1, stronger effect = lower value 0.947 and 1.06 | locus YJL115W, strain asf1, stronger effect = lower value 1.01 | locus YJL129C, strain trk1, stronger effect = lower value 1.03 | locus YJL134W, strain LCB3, stronger effect = lower value 1 | locus YJL154C, strain vps35, stronger effect = lower value 1.01 | locus YJL164C, strain tpk1, stronger effect = lower value 0.98 | locus YJL166W, strain qcr8, stronger effect = lower value 1.01 | locus YJL168C, strain set2, stronger effect = lower value 0.997 | locus YJL187C, strain SWE1 (second series), stronger effect = lower value 0.873 | locus YJL187C, strain SWE1, stronger effect = lower value 0.988 | locus YJR066W, strain TOR1, stronger effect = lower value 1.04 | locus YKL009W, strain mrt4, stronger effect = lower value 0.973 | locus YKL068W, stronger effect = lower value 0.994 | locus YKL085W, strain MDH1 (second series), stronger effect = lower value 0.976 | locus YKL085W, strain MDH1, stronger effect = lower value 0.976 | locus YKL160W, strain elf1, stronger effect = lower value 0.983 | locus YKL190W, strain CNB1, stronger effect = lower value 0.987 | locus YKR001C, strain vps1, stronger effect = lower value 1.04 | locus YKR026C, strain gcn3, stronger effect = lower value 1.02 | locus YKR091W, strain srl3, stronger effect = lower value 1.01 | locus YLL001W, strain dnm1, stronger effect = lower value 0.978 | locus YLL026W, stronger effect = lower value 1.01 | locus YLL041C, strain sdh2, stronger effect = lower value 1.02 | locus YLR027C, strain aat2, stronger effect = lower value 1.01 | locus YLR039C, strain RIC1, stronger effect = lower value 1.06 | locus YLR058C, strain SHM2, stronger effect = lower value 0.898 | locus YLR102C, strain apc9, stronger effect = lower value 0.981 | locus YLR113W, strain HOG1, stronger effect = lower value 1.04 | locus YLR221C, strain rsa3, stronger effect = lower value 1.03 | locus YLR258W, strain gsy2, stronger effect = lower value 1 | locus YLR262C, strain YPT6 (second series), stronger effect = lower value 1 | locus YLR268W, strain sec22, stronger effect = lower value 1.01 | locus YLR320W, strain mms22, stronger effect = lower value 1.03 | locus YLR330W, strain CHS5, stronger effect = lower value 1.02 | locus YLR342W, strain FKS1, stronger effect = lower value 1 | locus YLR357W, strain rsc2, stronger effect = lower value 1 | locus YLR370C, strain arc18, stronger effect = lower value 1.01 | locus YLR371W, strain rom2, stronger effect = lower value 0.997 | locus YLR384C, strain iki3, stronger effect = lower value 1.01 | locus YLR418C, strain cdc73, stronger effect = lower value 1.02 | locus YML016C, strain PPZ1, stronger effect = lower value 0.972 | locus YML032C, strain rad52, stronger effect = lower value 1 | locus YML120C, strain ndi1, stronger effect = lower value 0.983 | locus YML124C, strain tub3, stronger effect = lower value 0.988 | locus YMR058W, strain fet3, stronger effect = lower value 1.02 | locus YMR078C, strain ctf18, stronger effect = lower value 0.994 | locus YMR125W, strain sto1, stronger effect = lower value 0.989 | locus YMR129W, stronger effect = lower value 1.01 | locus YMR205C, strain PFK2, stronger effect = lower value 0.974 | locus YMR223W, strain ubp8, stronger effect = lower value 0.995 | locus YMR231W, strain pep5, stronger effect = lower value 1.01 | locus YMR263W, strain SAP30, stronger effect = lower value 1.01 | locus YMR307W, strain GAS1, stronger effect = lower value 1.06 | locus YNL067W, strain RPL9B, stronger effect = lower value 1.02 | locus YNL071W, strain lat1, stronger effect = lower value 1 | locus YNL183C, strain NPR1, stronger effect = lower value 1.03 | locus YNL209W, strain ssb2, stronger effect = lower value 0.973 | locus YNL233W, strain BNI4, stronger effect = lower value 1 | locus YNL248C, strain rpa49, stronger effect = lower value 1.04 | locus YNL250W, strain rad50, stronger effect = lower value 0.925 | locus YNL271C, strain bni1, stronger effect = lower value 0.976 | locus YNL298W, strain CLA4, stronger effect = lower value 1.01 | locus YNL307C, strain MCK1, stronger effect = lower value 0.998 | locus YNL322C, strain KRE1 (second series), stronger effect = lower value 1 | locus YNR049C, strain mso1, stronger effect = lower value 1.03 | locus YNR052C, strain pop2, stronger effect = lower value 0.988 | locus YOL006C, strain TOP1, stronger effect = lower value 0.743 | locus YOL012C, strain htz1 0.406 | locus YOL147C, strain pex11, stronger effect = lower value 0.999 | locus YOR001W, strain rrp6, stronger effect = lower value 1.06 | locus YOR061W, strain CKA2, stronger effect = lower value 0.981 | locus YOR069W, strain VPS5, stronger effect = lower value 1 | locus YOR070C, strain gyp1, stronger effect = lower value 1.01 | locus YOR080W, strain dia2, stronger effect = lower value 1 | locus YOR083W, strain WHI5, stronger effect = lower value 0.984 | locus YOR106W, strain vam3, stronger effect = lower value 0.955 | locus YOR136W, strain idh2, stronger effect = lower value 1.02 | locus YOR144C, strain elg1, stronger effect = lower value 1 | locus YOR184W, strain ser1, stronger effect = lower value 1.1 | locus YOR231W, strain MKK1, stronger effect = lower value 1.08 | locus YOR265W, strain rbl2, stronger effect = lower value 1.03 | locus YOR270C, strain vph1, stronger effect = lower value 1.07 | locus YOR290C, strain snf2, stronger effect = lower value 0.988 | locus YOR316C, strain cot1, stronger effect = lower value 0.987 | locus YPL051W, strain arl3, stronger effect = lower value 0.969 | locus YPL078C, strain atp4, stronger effect = lower value 0.991 | locus YPL106C, strain sse1, stronger effect = lower value 0.949 | locus YPL240C, strain hsp82, stronger effect = lower value 1.01 | locus YPL241C, strain CIN2, stronger effect = lower value 0.996 | locus YPL256C, strain CLN2, stronger effect = lower value 1.05 | locus YPR119W, strain clb2, stronger effect = lower value 0.996 | locus YPR141C, strain kar3, stronger effect = lower value 0.989 | locus YPR163C, strain tif3, stronger effect = lower value 1.01 | locus YPR167C, strain met16, stronger effect = lower value 1.01 | strain wtn01, stronger effect = lower value 0.992
